The results in this text go back to PubChem BioAssay AID1946 (Johns Hopkins Ion Channel Center, 2009).

The campaign covered roughly 2,400 compounds. About 180 (7.5%) were called active. Many of the other results were omitted from the sample, so actives are more common in it than they were. Unmarked numbers belong to inactive results.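 The calls were made as follows: active = readout below zero, meaning a drop past 3 SD under the dofetilide-free negative control mean; inactive = the rest.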

This assay deals with Potassium voltage-gated channel subfamily KQT member 2 (Rattus norvegicus) (UniProt O88943). In words: rat KCNQ2 channel inhibition by compounds alone, confirmation, counter-screen for hERG block protector project, cell-based, CHO, FluxOR thallium flux (AID 1946). To be noted: CHO-KCNQ2 cells, FluxOR thallium flux fluorescence; at 10 µM; hits give low values; zero marks the 3-SD hit cutoff. A general note: Counterscreens check selectivity or assay interference.
Chain of Potassium voltage-gated channel subfamily KQT member 2 (Rattus norvegicus) (O88943 whole entry, looked up): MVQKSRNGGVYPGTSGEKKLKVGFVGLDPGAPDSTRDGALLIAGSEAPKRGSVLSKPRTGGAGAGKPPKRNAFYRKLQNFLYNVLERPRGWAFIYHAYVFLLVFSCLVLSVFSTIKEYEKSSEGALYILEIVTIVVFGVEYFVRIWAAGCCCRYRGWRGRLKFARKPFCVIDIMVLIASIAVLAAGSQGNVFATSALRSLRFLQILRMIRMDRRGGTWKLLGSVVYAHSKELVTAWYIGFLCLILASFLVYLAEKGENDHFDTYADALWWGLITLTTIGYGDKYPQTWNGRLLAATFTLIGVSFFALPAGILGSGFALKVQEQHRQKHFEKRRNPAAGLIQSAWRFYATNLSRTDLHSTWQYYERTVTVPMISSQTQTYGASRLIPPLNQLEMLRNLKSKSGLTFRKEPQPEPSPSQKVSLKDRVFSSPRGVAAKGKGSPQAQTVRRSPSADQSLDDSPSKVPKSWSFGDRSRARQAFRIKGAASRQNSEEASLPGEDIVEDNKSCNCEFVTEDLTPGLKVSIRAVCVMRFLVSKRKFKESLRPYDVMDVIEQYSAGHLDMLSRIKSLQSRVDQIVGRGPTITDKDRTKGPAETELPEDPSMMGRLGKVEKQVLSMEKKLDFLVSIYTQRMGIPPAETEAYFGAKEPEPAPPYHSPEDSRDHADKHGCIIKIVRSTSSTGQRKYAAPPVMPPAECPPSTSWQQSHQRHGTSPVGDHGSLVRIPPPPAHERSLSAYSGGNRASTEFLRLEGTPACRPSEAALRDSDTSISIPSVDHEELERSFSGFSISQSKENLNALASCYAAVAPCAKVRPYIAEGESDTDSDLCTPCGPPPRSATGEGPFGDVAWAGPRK
On to `COc1cccc(/C=N/Nc2nc3ccccc3[nH]2)c1O`, for which the activity change vs negative control was 24.7%.
In the case of `Cc1cccc(N=Cc2cc(Br)cc(Cl)c2O)c1`, the activity change vs negative control is 61.7%.
On to `CCOC(=O)N1CCC(N2C(=O)c3ccccc3C2Nc2cccnc2)CC1` (configuration not stated), for which the activity change vs negative control was 27.6%.
The result for `CN(Cc1ccsc1)C(=O)CCc1nnc(Cc2c[nH]c3ccccc23)o1` reads 10.6%; that for `CC1CCCN(C(=O)COC(=O)c2cc(-c3cccs3)nn2-c2ccccc2)C1` (configuration not stated), -2.5% (active).
Turning to `COc1ccc(C(=O)CC(=O)C(=O)Nc2ccccc2)cc1`, the activity change vs negative control was 32.5%.
As for `CCOC(=O)c1sc2nc(C)[nH]c(=S)c2c1C`, the activity change vs negative control was 32.7%.
On to `COc1ccc(S(=O)(=O)Nc2cccc(-n3cnnn3)c2)cc1`, for which the activity change vs negative control is 11.8%.
Turning to `Cc1ccc(NC(=O)CN2C(=O)S/C(=C\c3ccc(-c4cccc(C(=O)O)c4C)o3)C2=O)cc1`, the activity change vs negative control is -4% (active).
The result for `COCCNC(=O)C(c1ccc(C)o1)N(Cc1ccc(OC)cc1)C(=O)Cn1nnc2ccccc21` (configuration not stated) reads 33.6%.
Turning to `CCOc1ccc(NC(=S)NS(=O)(=O)c2cc(Br)ccc2OCC)cc1`, the activity change vs negative control is 50.4%.
As for `CCOC(=O)c1c(NS(C)(=O)=O)sc2c1CCC(C)C2` (configuration not stated), the activity change vs negative control is 40.9%.
Turning to `Cc1ccc(S(=O)(=O)N2CCOCC2)cc1NC(=O)COC(=O)c1cccnc1Cl`, the activity change vs negative control was -1.4% (active).
`O=C(O)CSc1nc2ccccc2nc1Cc1ccccc1F`: the activity change vs negative control was 29.1%.
Take `O=C(NC(=S)Nc1ccccc1N1CCCC1)c1ccc([N+](=O)[O-])cc1`: the activity change vs negative control is 21.1%.
As for `CCOc1ccc2nc(N3C(=O)/C(=C/c4ccc(Cl)cc4)NC3=S)sc2c1`, the activity change vs negative control was 6.5%.
With `CCOc1ccccc1C(=O)NC1CC2CCCC(C1)N2Cc1nnnn1Cc1ccco1` (configuration not stated), the activity change vs negative control is -2.8% (active).
In the case of `O=C(NC(=S)NNC(=O)c1cccs1)c1ccc(Br)o1`, the activity change vs negative control is 18.8%.
The result for `CC(C)Oc1cccc(C(=O)NC(=S)N2CCN(c3ccc(C(F)(F)F)cc3[N+](=O)[O-])CC2)c1` reads 11.4%; that for `O=C(COC(=O)C1CCC(=O)N1)Nc1ccc(Oc2ccccc2)cc1` (configuration not stated), 10.5%.
The result for `COc1ccc(/C=C2\SC(c3ccc(C)cc3)=NC2=O)cc1OC` reads -3.2% (active); that for `C=CCn1c(=S)[nH]c2scc(-c3ccc(C)o3)c2c1=O`, 102%; that for `COc1cccc(C(=O)NNC(=O)C(=O)Nc2ccc(C)c(Cl)c2)c1`, 98.2%.
Regarding `COc1ccc(NC(=O)C(=O)NNC(=O)COc2ccc(Cl)cc2)c(OC)c1`, the activity change vs negative control is 38.6%.
For `COC(=O)c1ccc(NC(=S)NC(=O)c2cc(-c3ccccc3)nc3ccccc23)cc1`, the activity change vs negative control is 28.9%.
The result for `CC(C)(C)OC(=O)NCCCC(CCCNC(=O)OC(C)(C)C)C(=O)O` reads -1.1% (active); that for `C/C(=C/CCC(C)C1CCC2(C)C3CCC4C(C)(C)C(=O)CCC4(C)C3=CCC12C)C(=O)O` (configuration not stated), 4.1%.
